Assay [1] addresses Cell division control protein 42 homolog (Homo sapiens) (UniProt P60953). Description: activated mutant Cdc42 GTP-binding inhibitors, dose response, biochemical, multiplex bead flow cytometry, Bodipy-FL-GTP (AID 1333;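 active = fitted half-maximal concentration within the tested dose range, moderate curve steepness, a statistically real signal drop, and little compound fluorescence or tag-binding interference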). Background: Flow cytometry measures light scatter and fluorescence of single cells or particles in a stream.
The target is the same in assay [2]. Put plainly: wildtype Cdc42 GTP-binding inhibitors, dose response, biochemical, multiplex bead flow cytometry, Bodipy-FL-GTP (AID 1334;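 active = fitted half-maximal concentration within the tested range, moderate curve steepness, significant signal drop, and little compound fluorescence or bead-linkage interference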). Particulars: bead-based flow cytometry, Bodipy-FL-GTP binding to GST-Cdc42; at 100 µM (top of the series) unless noted.
In assay [3] the target is GTPase HRas (Homo sapiens) (UniProt P01112). Description: inhibitors of GTP binding to wildtype Ras, dose response, biochemical, multiplex bead flow cytometry (AID 1335). To be noted: bead-based flow cytometry, Bodipy-GTP binding to GST-Ras; at 100 µM (top of the series) unless noted.
GTPase HRas (Homo sapiens), sequence (P01112 whole entry, looked up): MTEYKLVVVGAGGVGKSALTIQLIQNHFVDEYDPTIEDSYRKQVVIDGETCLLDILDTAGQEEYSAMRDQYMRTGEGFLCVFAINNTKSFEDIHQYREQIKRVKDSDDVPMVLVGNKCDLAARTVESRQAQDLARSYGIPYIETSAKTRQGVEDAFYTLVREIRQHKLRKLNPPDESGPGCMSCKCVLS
The test system of assay [4] is Ras-related protein Rab-7a (dog), GTP binding. Description: Rab7 GTP binding inhibitors, potency, dose response, biochemical, wildtype, multiplex bead flow cytometry (AID 1336; call rule not given here).
In assay [5] the target is Ras-related C3 botulinum toxin substrate 1 (Homo sapiens) (UniProt P63000). Put plainly: wildtype Rac1 GTP binding inhibitors, dose response, biochemical, multiplex bead flow cytometry (AID 1340;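 active = dose curve with midpoint inside tested range, moderate steepness, plateau gap beyond fit error, low compound glow and bead-link interference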). Particulars: GST-Rac1 beads, Bodipy-FL-GTP binding; at 100 µM (top of the series) unless noted.
Assay [6] deals with GTPase HRas (Homo sapiens) (UniProt P01112). Description: activated Ras mutant GTP binding inhibitors, dose response, biochemical, multiplex bead flow cytometry (AID 1341;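 active = dose-response curve with midpoint inside the tested range, moderate steepness, significant amplitude and little compound fluorescence or bead-attachment interference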;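 also: GST-tagged constitutively activated Ras mutant immobilized on beads and multiplexed with other GTPases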).

For part of these data: Results with a measured potency or affinity are listed apart. Calls of active or inactive are those of the source.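 The calls were made as follows, unless noted: active = fitted half-maximal concentration within 10 nM to 100 µM, steepness 0.5 to 2, significant signal drop, low assay interference; inactive = the rest.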

Cell division control protein 42 homolog (Homo sapiens), sequence (P60953 whole entry, looked up): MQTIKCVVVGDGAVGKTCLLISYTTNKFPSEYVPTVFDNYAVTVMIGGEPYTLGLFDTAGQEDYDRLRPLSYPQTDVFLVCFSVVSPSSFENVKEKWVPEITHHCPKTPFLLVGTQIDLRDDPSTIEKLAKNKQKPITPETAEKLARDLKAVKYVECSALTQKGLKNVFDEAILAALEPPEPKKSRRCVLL

Take `O=C(Cn1nc2ccccc2n1)N/N=C/c1cc([N+](=O)[O-])ccc1O`: the compound was classed as inactive in assay [1], in assay [4] and in assay [6]. The compound further displayed a fluorescence, percent of control (lower = inhibition) in assay [2] of 23.8%. The compound also yielded a GTP binding, percent of control in assay [3] of 54.9%. Also, the GTP binding signal, raw median fluorescence (lower = inhibition) (MCF (arbitrary fluorescence units)) in assay [5] is 109.

For the compound `Cc1cc(-c2n[nH]c(=S)n2/N=C/c2cccc([N+](=O)[O-])c2)n[nH]1`, the compound was called inactive in assay [1], in assay [4] and in assay [6]. This compound displayed a fluorescence, percent of control (lower = inhibition) in assay [2] of 35%. The compound also yielded a GTP binding, percent of control in assay [3] of 51%. The compound further returned a GTP binding signal, raw median fluorescence (lower = inhibition) (MCF (arbitrary fluorescence units)) in assay [5] of 102.

With `Cc1ccc(NC(=S)NNC(=O)c2cn(C)nc2C)cc1`, the compound was called inactive in assay [1], in assay [4] and in assay [6]. This compound also showed a fluorescence, percent of control (lower = inhibition) in assay [2] of 83.7%. Moreover, the GTP binding, percent of control in assay [3] was 166%. The same compound showed a GTP binding signal, raw median fluorescence (lower = inhibition) (MCF (arbitrary fluorescence units)) in assay [5] of 180.

With `O=C(C[n+]1cccc(CNC(=O)c2ccc(OC(F)F)cc2)c1)Nc1ccccc1Cl`, the outcome in assay [1], in assay [4] and in assay [6] was inactive. Besides, the fluorescence, percent of control (lower = inhibition) in assay [2] was found to be 51.9%. Also, in assay [3], the GTP binding, percent of control is 60.5%. Moreover, in assay [5], the GTP binding signal, raw median fluorescence (lower = inhibition) (MCF (arbitrary fluorescence units)) is 203.

For `CCOC(=O)CCCCC(=O)c1[nH]c(=O)[nH]c1CSc1nnc2c3cc(Br)ccc3n(C)c2n1`, the compound was classed as inactive in assay [1], in assay [4] and in assay [6]. Moreover, the fluorescence, percent of control (lower = inhibition) in assay [2] is 34.4%. For the same compound, in assay [3], the GTP binding, percent of control amounted to 80.3%. For the same compound, the GTP binding signal, raw median fluorescence (lower = inhibition) (MCF (arbitrary fluorescence units)) in assay [5] was 167.

On to `COc1cc2nc(=S)n(CCCN3CCOCC3)c(N)c2cc1OC`, for which the call in assay [1], in assay [4] and in assay [6] was inactive. Further, the fluorescence, percent of control (lower = inhibition) in assay [2] is 38.1%. The compound further had a GTP binding, percent of control in assay [3] of 79.4%. In addition, in assay [5], the GTP binding signal, raw median fluorescence (lower = inhibition) (MCF (arbitrary fluorescence units)) worked out at 151.

As for `Nc1c(S(=O)(=O)c2ccccc2)c2nc3ccccc3nc2n1/N=C/c1cccc(O)c1`, the compound was classed as inactive in assay [1], in assay [4] and in assay [6]. Moreover, in assay [2], the fluorescence, percent of control (lower = inhibition) worked out at 91.2%. The same compound registered a GTP binding, percent of control in assay [3] of 81.1%. The compound also returned a GTP binding signal, raw median fluorescence (lower = inhibition) (MCF (arbitrary fluorescence units)) in assay [5] of 105.

Regarding `C/C(=N\NC(=O)c1c[nH]c2ccccc12)c1ccc(C)o1`, the compound was called inactive in assay [1], in assay [4] and in assay [6]. Also, in assay [2], the fluorescence, percent of control (lower = inhibition) was found to be 29.9%. In assay [3], this compound registered a GTP binding, percent of control of 68.2%. The same compound showed a GTP binding signal, raw median fluorescence (lower = inhibition) (MCF (arbitrary fluorescence units)) in assay [5] of 150.

Take `O=C(O)c1ccc(CNCc2cccc(Cl)c2)s1`: the result in assay [1], in assay [4] and in assay [6] was inactive. In assay [2], this compound had a fluorescence, percent of control (lower = inhibition) of 61.3%. This compound also registered a GTP binding, percent of control in assay [3] of 85.1%. The GTP binding signal, raw median fluorescence (lower = inhibition) (MCF (arbitrary fluorescence units)) in assay [5] turned out to be 32.6.

With `CCC(=O)c1ccc(OCC(=O)O)c(OC)c1`, the call in assay [1], in assay [4] and in assay [6] was inactive. Also, in assay [2], the fluorescence, percent of control (lower = inhibition) stood at 46.1%. Also, the GTP binding, percent of control in assay [3] is 121%. In assay [5], this compound displayed a GTP binding signal, raw median fluorescence (lower = inhibition) (MCF (arbitrary fluorescence units)) of 64.7.

Turning to `O=C(Nc1nc(-c2ccc(S(=O)(=O)N3CCCC3)cc2)cs1)c1cccs1`, the outcome in assay [1], in assay [4] and in assay [6] was inactive. The compound also returned a fluorescence, percent of control (lower = inhibition) in assay [2] of 83.9%. The compound also displayed a GTP binding, percent of control in assay [3] of 135%. Further, the GTP binding signal, raw median fluorescence (lower = inhibition) (MCF (arbitrary fluorescence units)) in assay [5] is 164.

With `CN(C)CCN(C(=O)c1ccc(N2C(=O)CCC2=O)cc1)c1nc2cc3c(cc2s1)OCO3`, the compound was called inactive in assay [1], in assay [4] and in assay [6]. Also, the fluorescence, percent of control (lower = inhibition) in assay [2] was 35.7%. The same compound showed a GTP binding, percent of control in assay [3] of 79.3%. The same compound returned a GTP binding signal, raw median fluorescence (lower = inhibition) (MCF (arbitrary fluorescence units)) in assay [5] of 261.

In the case of `CCOc1ccccc1C(=O)Nc1cccc(-c2ccc3nncn3n2)c1`, the result in assay [1], in assay [4] and in assay [6] was inactive. Moreover, the fluorescence, percent of control (lower = inhibition) in assay [2] turned out to be 33.5%. Besides, the GTP binding, percent of control in assay [3] came to 73.1%. The compound further had a GTP binding signal, raw median fluorescence (lower = inhibition) (MCF (arbitrary fluorescence units)) in assay [5] of 194.

With `Cn1nnnc1Sc1ncnc2scc(-c3ccc(F)cc3)c12`, the compound was called inactive in assay [1], in assay [4] and in assay [6]. The compound further gave a fluorescence, percent of control (lower = inhibition) in assay [2] of 52.2%. Further, the GTP binding, percent of control in assay [3] was 64.5%. The same compound came in with a GTP binding signal, raw median fluorescence (lower = inhibition) (MCF (arbitrary fluorescence units)) in assay [5] of 210.

Turning to `S=C(NCCc1ccccc1)N1CCn2cccc2C1c1cccnc1` (stereo not given), the compound was called inactive in assay [1], in assay [4] and in assay [6]. For the same compound, the fluorescence, percent of control (lower = inhibition) in assay [2] stood at 28%. Also, the GTP binding, percent of control in assay [3] is 63.3%. The compound further had a GTP binding signal, raw median fluorescence (lower = inhibition) (MCF (arbitrary fluorescence units)) in assay [5] of 227.

For the origin of these results see PubChem BioAssay.
